# In the supplement of paper PMC11732987, “Enantioselective OTUD7B fragment discovery through chemoproteomics screening and high-throughput optimisation” (Communications Chemistry, 2025):
# Unmarked numbers belong to inactive results.
# Legend:
# Assay in all cases: log2 ratio of Biotin-Ahx-Ub-VS probe labelling (fragment/DMSO); higher = less target engagement (more negative = stronger competition), active = hit call of the paper (q ≤ 0.05, log2 ratio ≤ -1)
# Conditions in all cases: compound concentration: 200 uM; treatment time: 3 h
# OTUD6B = target: T1, OTUD6B (UniProt Q8N6M0)
# T1 sequence (whole entry): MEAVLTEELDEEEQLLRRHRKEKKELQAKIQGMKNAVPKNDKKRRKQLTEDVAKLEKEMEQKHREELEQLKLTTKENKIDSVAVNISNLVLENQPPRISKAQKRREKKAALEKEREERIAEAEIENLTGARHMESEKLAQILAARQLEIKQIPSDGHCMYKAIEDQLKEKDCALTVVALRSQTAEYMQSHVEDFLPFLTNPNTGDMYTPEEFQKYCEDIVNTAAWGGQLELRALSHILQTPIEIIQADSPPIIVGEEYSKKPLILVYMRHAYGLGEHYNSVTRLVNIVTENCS
# Method in brief: (§1)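 HEK293T lysate (495 µg per sample, in Tris/CHAPS/IGEPAL buffer with protease inhibitors) was treated in triplicate with fragment at 200 µM or with DMSO for 3 h. It was then treated with Biotin-Ahx-Ub-VS (0.5 µM final) for 1 h. Labelled DUBs were NeutrAvidin-enriched, digested with LysC and trypsin, and run by diaPASEF LC-MS/MS. Spectronaut label-free quantities were global-median-normalised. Values are average log2 ratios fragment/DMSO by unpaired t-test, using proteins with ≥2 unique peptides.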
# OTUD7B = target: T2, OTUD7B (UniProt Q6GQQ9)
# T2 sequence (whole entry): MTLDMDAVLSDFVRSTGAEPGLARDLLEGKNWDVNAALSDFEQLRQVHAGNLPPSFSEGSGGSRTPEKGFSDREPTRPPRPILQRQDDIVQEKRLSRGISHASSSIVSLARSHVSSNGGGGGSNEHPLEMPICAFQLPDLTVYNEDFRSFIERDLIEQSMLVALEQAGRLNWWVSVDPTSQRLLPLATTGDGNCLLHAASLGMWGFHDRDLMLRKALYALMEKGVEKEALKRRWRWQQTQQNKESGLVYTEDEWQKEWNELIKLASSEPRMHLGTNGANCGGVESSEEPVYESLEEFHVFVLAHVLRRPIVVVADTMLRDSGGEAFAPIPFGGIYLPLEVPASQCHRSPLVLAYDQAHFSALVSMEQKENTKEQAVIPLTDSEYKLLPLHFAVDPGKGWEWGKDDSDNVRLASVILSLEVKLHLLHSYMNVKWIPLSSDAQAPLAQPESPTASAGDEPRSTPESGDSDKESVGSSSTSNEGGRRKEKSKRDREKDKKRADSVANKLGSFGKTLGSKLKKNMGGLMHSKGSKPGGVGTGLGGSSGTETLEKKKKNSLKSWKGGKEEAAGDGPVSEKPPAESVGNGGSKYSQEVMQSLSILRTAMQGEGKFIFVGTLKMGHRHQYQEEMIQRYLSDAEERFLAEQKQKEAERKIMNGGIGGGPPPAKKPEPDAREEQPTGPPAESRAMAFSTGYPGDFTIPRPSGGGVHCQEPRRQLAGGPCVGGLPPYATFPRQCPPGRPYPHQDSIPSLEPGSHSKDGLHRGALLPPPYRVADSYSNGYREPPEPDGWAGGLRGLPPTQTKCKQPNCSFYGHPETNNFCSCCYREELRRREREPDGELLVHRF
# Method in brief: as §1
# PRPF8 = PRPF8 (UniProt Q6P2Q9)
# Method in brief: as §1
# PSMD7 = target: T3, PSMD7 (UniProt P51665)
# T3 sequence (whole entry): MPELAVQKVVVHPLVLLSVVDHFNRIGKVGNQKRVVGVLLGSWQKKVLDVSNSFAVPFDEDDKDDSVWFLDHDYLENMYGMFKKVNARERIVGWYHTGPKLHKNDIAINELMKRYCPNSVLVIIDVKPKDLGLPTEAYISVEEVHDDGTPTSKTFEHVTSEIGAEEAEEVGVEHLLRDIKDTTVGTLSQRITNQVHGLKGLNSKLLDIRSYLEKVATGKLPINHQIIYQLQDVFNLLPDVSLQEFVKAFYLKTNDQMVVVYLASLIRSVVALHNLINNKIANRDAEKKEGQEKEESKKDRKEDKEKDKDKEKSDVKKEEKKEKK
# Method in brief: as §1
# UCHL1 = UCHL1 (UniProt P09936)
# Method in brief: as §1
# UCHL3 = target: T4, UCHL3 (UniProt P15374)
# T4 sequence (whole entry): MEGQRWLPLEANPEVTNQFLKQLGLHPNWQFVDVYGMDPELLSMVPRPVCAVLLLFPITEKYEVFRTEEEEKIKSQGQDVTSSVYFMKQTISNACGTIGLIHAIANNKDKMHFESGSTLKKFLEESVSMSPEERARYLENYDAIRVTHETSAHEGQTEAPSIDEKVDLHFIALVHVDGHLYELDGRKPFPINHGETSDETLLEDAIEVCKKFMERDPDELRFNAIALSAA
# Method in brief: as §1
# UCHL5 = target: T5, UCHL5 (UniProt Q9Y5K5)
# T5 sequence (whole entry): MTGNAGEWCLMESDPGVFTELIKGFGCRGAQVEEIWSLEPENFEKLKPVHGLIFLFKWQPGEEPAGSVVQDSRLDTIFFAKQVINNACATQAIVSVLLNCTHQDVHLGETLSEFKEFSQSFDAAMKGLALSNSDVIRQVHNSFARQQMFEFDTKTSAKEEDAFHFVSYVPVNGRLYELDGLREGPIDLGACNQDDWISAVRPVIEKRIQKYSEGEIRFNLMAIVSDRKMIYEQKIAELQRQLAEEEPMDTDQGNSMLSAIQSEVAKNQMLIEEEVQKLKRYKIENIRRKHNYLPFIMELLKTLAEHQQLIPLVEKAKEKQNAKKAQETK
# Method in brief: as §1
# USP10 = USP10 (UniProt Q14694)
# Method in brief: as §1
# USP15 = target: T6, USP15 (UniProt Q9Y4E8)
# T6 sequence (whole entry): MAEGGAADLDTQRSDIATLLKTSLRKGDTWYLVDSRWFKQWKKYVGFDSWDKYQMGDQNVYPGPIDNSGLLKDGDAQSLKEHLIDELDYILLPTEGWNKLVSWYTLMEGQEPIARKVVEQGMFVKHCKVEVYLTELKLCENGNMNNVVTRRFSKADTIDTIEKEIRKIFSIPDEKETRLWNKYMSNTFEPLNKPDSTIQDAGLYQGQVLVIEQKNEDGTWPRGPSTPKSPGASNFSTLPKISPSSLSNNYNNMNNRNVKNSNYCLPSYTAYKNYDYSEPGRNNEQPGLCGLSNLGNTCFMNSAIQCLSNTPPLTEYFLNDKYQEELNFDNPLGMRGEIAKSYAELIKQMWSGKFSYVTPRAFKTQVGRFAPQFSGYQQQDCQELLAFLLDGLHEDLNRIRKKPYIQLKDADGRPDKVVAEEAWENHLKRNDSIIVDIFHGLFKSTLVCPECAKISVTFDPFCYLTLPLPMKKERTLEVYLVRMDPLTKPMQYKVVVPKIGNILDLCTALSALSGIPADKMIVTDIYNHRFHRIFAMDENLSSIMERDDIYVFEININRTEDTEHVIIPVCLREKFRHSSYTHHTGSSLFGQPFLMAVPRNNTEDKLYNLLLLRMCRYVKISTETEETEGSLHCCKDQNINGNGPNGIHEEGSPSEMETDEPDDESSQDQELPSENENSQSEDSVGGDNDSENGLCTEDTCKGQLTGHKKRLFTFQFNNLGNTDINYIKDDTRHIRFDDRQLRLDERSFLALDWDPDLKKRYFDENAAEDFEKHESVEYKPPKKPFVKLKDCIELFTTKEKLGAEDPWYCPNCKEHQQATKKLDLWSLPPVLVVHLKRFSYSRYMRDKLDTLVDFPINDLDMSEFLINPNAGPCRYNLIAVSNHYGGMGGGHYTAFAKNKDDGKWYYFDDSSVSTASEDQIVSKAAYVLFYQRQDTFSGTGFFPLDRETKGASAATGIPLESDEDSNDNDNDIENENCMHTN
# Method in brief: as §1
# USP16 = USP16 (UniProt Q9Y5T5)
# Method in brief: as §1
# Sequence of UCHL1 (P09936 whole entry, looked up): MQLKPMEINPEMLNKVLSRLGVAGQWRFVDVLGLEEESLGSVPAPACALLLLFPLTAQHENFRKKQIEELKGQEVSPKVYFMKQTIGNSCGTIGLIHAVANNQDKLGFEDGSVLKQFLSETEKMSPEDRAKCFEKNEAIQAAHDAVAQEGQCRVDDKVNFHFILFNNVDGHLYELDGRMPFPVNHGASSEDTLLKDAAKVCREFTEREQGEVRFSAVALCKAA
# Sequence of USP10 (Q14694 whole entry): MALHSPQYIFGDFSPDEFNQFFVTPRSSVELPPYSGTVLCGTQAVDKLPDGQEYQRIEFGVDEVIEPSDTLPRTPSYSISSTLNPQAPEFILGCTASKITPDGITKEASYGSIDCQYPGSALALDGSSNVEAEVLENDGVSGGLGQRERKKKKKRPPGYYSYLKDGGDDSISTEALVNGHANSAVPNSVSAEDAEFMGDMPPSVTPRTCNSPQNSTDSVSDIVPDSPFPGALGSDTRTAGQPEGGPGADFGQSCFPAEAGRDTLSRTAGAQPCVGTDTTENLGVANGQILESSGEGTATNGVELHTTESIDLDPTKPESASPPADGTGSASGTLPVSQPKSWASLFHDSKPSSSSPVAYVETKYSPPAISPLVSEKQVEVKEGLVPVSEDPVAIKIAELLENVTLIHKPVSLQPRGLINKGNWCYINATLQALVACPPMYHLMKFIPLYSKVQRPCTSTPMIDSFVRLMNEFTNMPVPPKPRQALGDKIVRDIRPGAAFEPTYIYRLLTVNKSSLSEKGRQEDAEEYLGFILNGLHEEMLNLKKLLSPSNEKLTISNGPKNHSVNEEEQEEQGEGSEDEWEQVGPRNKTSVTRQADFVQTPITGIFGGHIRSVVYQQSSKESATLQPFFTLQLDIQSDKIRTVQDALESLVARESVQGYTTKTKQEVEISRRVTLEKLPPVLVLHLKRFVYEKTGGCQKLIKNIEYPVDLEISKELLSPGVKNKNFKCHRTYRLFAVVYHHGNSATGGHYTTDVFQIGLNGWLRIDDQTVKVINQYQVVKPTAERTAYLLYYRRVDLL
# Sequence of USP16 (Q9Y5T5 whole entry, looked up): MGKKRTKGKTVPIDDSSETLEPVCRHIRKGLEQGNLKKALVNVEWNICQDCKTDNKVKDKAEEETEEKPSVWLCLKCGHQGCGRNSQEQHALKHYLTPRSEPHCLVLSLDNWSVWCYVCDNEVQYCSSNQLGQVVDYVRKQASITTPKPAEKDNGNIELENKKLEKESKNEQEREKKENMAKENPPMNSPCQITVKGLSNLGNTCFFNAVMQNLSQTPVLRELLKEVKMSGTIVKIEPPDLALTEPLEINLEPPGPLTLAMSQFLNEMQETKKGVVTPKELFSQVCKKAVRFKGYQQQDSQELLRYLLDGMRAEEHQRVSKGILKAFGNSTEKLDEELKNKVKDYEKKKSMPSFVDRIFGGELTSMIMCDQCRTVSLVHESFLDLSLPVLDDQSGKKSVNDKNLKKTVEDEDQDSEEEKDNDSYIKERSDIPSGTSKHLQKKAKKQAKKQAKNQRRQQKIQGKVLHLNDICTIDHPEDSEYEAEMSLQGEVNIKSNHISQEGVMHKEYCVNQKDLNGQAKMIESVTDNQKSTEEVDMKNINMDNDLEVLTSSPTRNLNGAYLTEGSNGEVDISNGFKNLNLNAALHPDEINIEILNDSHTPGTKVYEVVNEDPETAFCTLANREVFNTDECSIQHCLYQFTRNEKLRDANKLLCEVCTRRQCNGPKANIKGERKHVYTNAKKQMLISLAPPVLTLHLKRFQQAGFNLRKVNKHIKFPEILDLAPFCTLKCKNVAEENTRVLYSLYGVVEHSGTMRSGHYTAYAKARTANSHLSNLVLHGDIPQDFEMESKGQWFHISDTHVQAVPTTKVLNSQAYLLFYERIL
structure (smiles),measurement,setting,value
O=C(CCl)N1CCOC2(CCC2)C1,log2 ratio of Biotin-Ahx-Ub-VS probe labelling,OTUD6B,0.01
same,log2 ratio of Biotin-Ahx-Ub-VS probe labelling,OTUD7B,-1.29 (active)
same,log2 ratio of Biotin-Ahx-Ub-VS probe labelling,PRPF8,-0.0922
same,log2 ratio of Biotin-Ahx-Ub-VS probe labelling,PSMD7,-0.254
same,log2 ratio of Biotin-Ahx-Ub-VS probe labelling,UCHL1,-1.53 (active)
same,log2 ratio of Biotin-Ahx-Ub-VS probe labelling,UCHL3,0.273
same,log2 ratio of Biotin-Ahx-Ub-VS probe labelling,UCHL5,-0.0117
same,log2 ratio of Biotin-Ahx-Ub-VS probe labelling,USP10,0.0764
same,log2 ratio of Biotin-Ahx-Ub-VS probe labelling,USP15,0.059
same,log2 ratio of Biotin-Ahx-Ub-VS probe labelling,USP16,0.246
